The text below walks through data of the supplement of paper PMC6555819.

Holding throughout (assay): PBM binding z-score (relative to random genomic background probes); higher = stronger binding; sequences stand for … in GC…GCGATTGACAGCGTAGAATGAAGG
Assay [1] concerns RARb homodimer (NR concentration 270 nM). Put shortly: (§1)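 The probes on custom Agilent 4×180K protein-binding microarrays were double-stranded, with 34-nt variable regions bearing direct-repeat seeds, single-nucleotide variants, half-site ablations and random human genomic background sequences. Incubation lasted 1 h with ligand-free nuclear receptor dimers in PBS pH 7.4, 2% milk, 0.02% Triton X-100, 1 mM DTT, 0.2 mg/mL BSA and 0.4 mg/ml salmon testes DNA. Antibodies against each partner (one per run) detected bound dimers, and fluorescence scans were regression-normalized. Binding z-scores take the random background probes as reference.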

The test system of assay [2] is RARg:RXRa (NR concentration 270 nM, RXRa partner concentration 90 nM). Put shortly: as §1
Assay [3] concerns RARg homodimer (NR concentration 270 nM). In short, it runs like this:
as §1

Assay [4] has as its system RXRa DBDmut IVT, anti-RXR (DBD mutation: RXRa K156A/R161A, NR concentration 90 nM). In short, it runs like this: as §1
Assay [5] concerns RXRa homodimer (NR concentration 180 nM). In short, it runs like this: as §1
For assay [6], the system named is THRa:RXRa (NR concentration 90 nM, RXRa partner concentration 90 nM). In short, it runs like this: as §1
In assay [7] the test system is THRa homodimer (NR concentration 90 nM). Put shortly: as §1
For assay [8], the system named is VDR:RXRa (NR concentration 270 nM, RXRa partner concentration 90 nM). Put shortly:
as §1

Assay [9] concerns VDR homodimer (NR concentration 270 nM). In short, it runs like this: as §1

Regarding GCTGCTAGGTCAACTGATGGTCAGCTACAGCTCG, the PBM binding z-score stood at 3.81 in assay [1]; 5.01 in [2]; 5.31 in [3]; 1.56 in assay [4]; 2.82 in assay [5]; 2.94 in [6]. Further, the PBM binding z-score worked out at 0.9 in [7], 1.51 in assay [8] and 0.228 in [9].

Turning to TCTAGGAGGACACGAAAGGTCAGAGCTCGACATC, the PBM binding z-score in assay [1] amounted to 4.84; in [2] it was 4.88; in assay [3], 5.11; in assay [4], 1.35; in assay [5] it was 4.21; in assay [6], 3.98. Besides, the values for the PBM binding z-score in assay [7], in assay [8] and in assay [9] were 1.4, 3.42 and 0.994, respectively.

For the sequence ATCTCTAGGTAAGACTGAGTTCAGTGAAGAACGC, the PBM binding z-score was 1.05 in assay [1]; 0.569 in assay [2]; 0.377 in assay [3]; 1.38 in [4]; 0.265 in assay [5]; 1.25 in [6]. Also, the PBM binding z-score in [7] amounted to 0.797; in [8] it was 2.75; in assay [9] it was 3.47.

In the case of ACTCGCAGGACAAAGGTCAGAGCTACGCCAGTGA, the PBM binding z-score stood at 4.26 in [1]; 5.2 in assay [2]; 5.21 in [3]; 0.845 in [4]; 5.45 in assay [5]; 3.03 in assay [6]. Further, the PBM binding z-score in assay [7] is 0.0955; in assay [8], 2.77; in assay [9] it was 0.474.

ATGGAAAGGTCGAGGTGAGTATAGAGAAAGGGAA: the PBM binding z-score amounted to 3.16 in [1]; 4.21 in [2]; 4.21 in [3]; 0.469 in [4]; 4.53 in [5]; 3.15 in [6]. Also, the PBM binding z-score was 1.47 in assay [7], 2.81 in assay [8] and 0.902 in assay [9].

TTACCAAGGTGAAATGTCGTTGATGCACGCCTTG: the PBM binding z-score was found to be 0.644 in [1]; 0.864 in [2]; 0.648 in assay [3]; 0.115 in [4]; 1.16 in assay [5]; 1.82 in [6]. The PBM binding z-score in assay [7] is 0.71; in [8], 0.159; in assay [9], -0.183.

Consider TGAATGAGGTTATAAGATCAGGGCACGTTGCAAA, for which the PBM binding z-score in assay [1] was determined as 1.02; in assay [2], 1.74; in [3], 1.28; in assay [4], 0.591; in assay [5], 2.05; in [6], 2.4. Also, the values for the PBM binding z-score in assay [7], in assay [8] and in [9] were 0.785, 1.21 and 0.892, respectively.

Turning to CCTGCTAGGTCATGGTCAACTAATCTACAGTATG, the PBM binding z-score turned out to be 3.37 in [1]; 4.23 in assay [2]; 5.18 in assay [3]; 1.75 in [4]; 2.88 in assay [5]; 3.26 in [6]. The values for the PBM binding z-score in [7], in [8] and in assay [9] were 1.41, 2 and 0.335, respectively.

Turning to TAGCCTAGGTCATTGGGCCAGTAGAGTACGCATC, the PBM binding z-score in [1] was 3.11; in assay [2], 3.83; in assay [3], 4.04; in assay [4] it was 1.34; in [5], 2.79; in [6], 2.88. In addition, the PBM binding z-score in [7] turned out to be 0.722; in assay [9], 1.3.

Consider CCTTACGGGTCAAGTTTATAGCACGGGTGGTACG, for which the PBM binding z-score is 3.32 in [1]; 5.13 in assay [2]; 4.78 in [3]; 2.07 in [4]; 5.03 in [5]; 2.56 in assay [6]. Further, the PBM binding z-score in assay [7] is 0.164; in assay [8] it was 3.9; in assay [9], 3.09.

For the sequence ATATGTAGGTTAAGTGTCATTCAGGTTGGTTCGC, the PBM binding z-score in [1] turned out to be 2.02; in assay [2], 1.53; in [3] it was 1.47; in assay [4] it was 1.1; in assay [5], 1.9; in [6], 1.58. Moreover, the values for the PBM binding z-score in assay [7], in assay [8] and in assay [9] were 1.08, 2.28 and 1.53, respectively.

For the sequence ATACCTAGGTGATCGTGAGGTCGTTGATACTAAC, the PBM binding z-score in [1] worked out at 1.49; in assay [2] it was 1.58; in assay [3], 0.568; in assay [4] it was 0.641; in [5] it was 1.51; in [6], 3.15. Also, the PBM binding z-score was 2.51 in [7] and 3.13 in [9].

Turning to TCAGACAGGTGAAGGTAACTAAGGTACGCAGTCG, the PBM binding z-score in assay [1] turned out to be 0.841; in assay [2] it was 0.733; in [3], 0.744; in assay [4] it was 1.14; in assay [5] it was 1.05; in assay [6], 1.43. The PBM binding z-score was 0.595 in [7], 1.01 in assay [8] and -0.102 in [9].

Regarding ATACCAAGGTAATCGTGAGGTCGTTGATACTAAC, the PBM binding z-score was determined as 1.44 in assay [1]; 1.55 in assay [2]; 0.586 in assay [3]; 0.482 in assay [4]; 1.2 in assay [5]; 3.27 in [6]. In addition, the PBM binding z-score in [7] amounted to 2.64; in [8], 3.1; in assay [9], 3.08.

With CATACAGGGTCAGCTAGGCCAGCGTAGGGACGGC, the PBM binding z-score is 3.43 in assay [1]; 4.42 in assay [2]; 4.81 in assay [3]; 1.4 in [4]; 4.2 in assay [5]; 3.3 in assay [6]. The values for the PBM binding z-score in assay [7] and in [9] were 0.936 and 0.947, respectively.

For the sequence CGTCCAAGGTCAAGGTTAGTGAAAGAGACTCGAA, the PBM binding z-score in assay [1] turned out to be 4.33; in assay [2] it was 5.94; in assay [3], 6.75; in assay [4], 3.28; in assay [5] it was 5.75; in [6] it was 3.98. For the same sequence, the results for the PBM binding z-score in assay [7] and in assay [9] were 2.66 and 1.85, respectively.
